Cycloheximide cs = Cycloheximide Counterscreen for Small Molecule Inhibitors of Shiga Toxin; cell reporter, cycloheximide protein synthesis inhibition counterscreen; max response, %; hit rate 12% among 300,000; in the data active = max response mostly above about 13%, no sharp cut-off; inactive = mostly below about 14%; also: read at 38.3 µM for the half of the compounds with a filed dose; 0% is about no effect
Pf growth 96h = Primary qHTS for delayed death inhibitors of the malarial parasite plastid, 96 hour incubation. P. falciparum luciferase reporter growth, 96 h. Potency, µM (series often up to 28.7 µM), for inactives: top-dose activity change, negative = inhibition, most hits filed as inhibitors. hit rate 6.9% among 320,000; also: potency is read from the fitted curve at half-maximal effect; % is scaled to controls: 0 for no effect and ±100 for the full control effect
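Plates of compound plus infected erythrocytes (2% hematocrit, 0.05% parasitemia final) incubate 96 hours, 37 C, 5% CO2. Detection reagent added; reduced luminescence from the parasites' luciferase reporter flags inhibition.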
HCMV inh = qHTS Assay for inhibitors of the human cytomegalovirus (HCMV); HFF cells, HCMV-luciferase reporter, 72 h; stronger effect = lower value; activity change, negative = inhibition, % at 57.5 µM; hit rate 4.5% among 410,000; AID 1259415, 2018; in the data active = activity change below about -60%; inconclusive = no clear call, values can overlap the other calls; inactive = above about -39%; also: % is scaled to controls: 0 for no effect and ±100 for the full control effect
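HFF cells seeded 16 h at 37C, treated with compounds, infected with luciferase-reporter HCMV at MOI 1 PFU/cell; luciferase read at 72 h post infection, normalized to buffer-only and Salinomycin controls.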
Shiga toxin inh = A qHTS for Small Molecule Inhibitors of Shiga Toxin | Vero cells, Shiga toxin protein synthesis inhibition reporter | inhibition, % at 38.7 µM | hit rate 9.2% among 290,000 | AID 2315, 2010; in the data active = inhibition mostly above about 28%, no sharp cut-off; inactive = mostly below about 43%; also: 0% is about no effect
Pf growth 48h = Primary qHTS for delayed death inhibitors of the malarial parasite plastid, 48 hour incubation; P. falciparum luciferase growth in erythrocytes, 48 h; Potency, µM (titrated, usually from 28.7 µM), without a hit: at the top dose activity change, negative = inhibition, actives largely listed as inhibitors; hit rate 5.9% among 310,000; also: potency is read from the fitted curve at half-maximal effect; % is scaled to controls: 0 for no effect and ±100 for the full control effect
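First compound was added to culture medium, then infected red cells at 0.1% parasitemia and 2% hematocrit (final). After incubation at 37 C under 5% CO2, luciferase detection reagent was dispensed and light output recorded.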
* hit, by the source's call; u = inconclusive; x = not tested or not shown. The list is not random: actives were taken first. Their share in the collection is about 20%. Unless noted, calls follow the shape of the dose curve; as a rule, active = well fitted inhibition curve with a large enough effect; inconclusive = small, poorly fitted or top-dose-only effect, or another doubt; inactive = no such curve, though single readings can be large or run the other way.

SMILES	Cycloheximide cs	Pf growth 96h	HCMV inh	Shiga toxin inh	Pf growth 48h
CCCCN(C(=O)c1cccs1)c1c(N)n(Cc2ccccc2)c(=O)[nH]c1=O	x	x	15	x	x
CC1CCCN(C(=O)CSc2nnc(-c3cccs3)o2)C1 (stereo not given)	39*	3%	34	64*	140%
C#CCOCCOCCOCCNc1nc(N2CCN(C(=O)Cn3cc(CCCCN)nn3)CC2)nc(N2CCN(C(=O)Cn3cc(CCCCN)nn3)CC2)n1	-3	-23%	10	-24	2%
CC(=O)Nc1cccc(NC(=O)CSc2ccc(-c3ccccn3)nn2)c1	6	u	u	31	u
CN1CCN(C(CNC(=O)C(=O)Nc2ccccc2C#N)c2ccc3c(c2)OCO3)CC1 (stereo not given)	x	x	-11	x	x
COc1ccc(C2CC(c3ccccc3)=NN2c2ccc(C(N)=O)cc2)cc1 (stereo not given)	-2	u	8	-5	u
COc1ccc(N=C2NN=C(c3c(C)[nH]c4ccccc34)CS2)cc1	5	u	u	-6	u
Cc1ccc(N2CC(C(=O)Nc3ccc4c(c3)OCCO4)CC2=O)cc1 (stereo not given)	20*	u	u	44*	25%
CCOC(=O)[C@H]1[C@H]2COc3ccc(C)cc3[C@@H]2N2C(=O)CN(Cc3ccc(C)cc3)C(=O)[C@@]12C	x	u	35	x	u
O=C(Nc1nc2ccc(F)cc2s1)c1nc(S(=O)(=O)Cc2ccccc2F)ncc1Cl	x	x	-109*	x	x
CCc1ccccc1-n1cnc2cc(C(=O)NC3CCCCCC3)ccc21	x	x	0	x	x
CCOC(=O)c1c(NC(=O)CSc2nnnn2-c2ccc(OC)cc2)sc(C)c1C	-2	u	15	-27	x
O=C1NC(=O)N(Cc2ccco2)C(=O)/C1=C/c1cccn1CCOc1ccccc1Cl	23*	-29%	26	70*	23%
CCC(C)C(=O)Nc1nnc(-c2cccs2)s1 (stereo not given)	64*	11%	34	59*	59%
CCCOC(=O)c1c(NC(=O)/C=C/c2cnn(C)c2C)sc(C(=O)OC)c1C	-2	100%	3	-4	u
COP1(=O)C=C[C@H](N(Cc2ccccc2)S(=O)(=O)c2ccccc2[N+](=O)[O-])[C@@H](C)O1 (stereo not given in full)	-4	-6%	-10	0	-2%
Oc1ccc(Nc2nc(-c3ccc(Cl)cc3)nc3ccccc23)cc1	-3	x	-61*	2	x
CCOC(=O)c1cnc(-n2nc(C)cc2C)nc1Nc1ccc2c(c1)OCO2	2	15µM*	x	-25	12%
C/C=C(/C)C(=O)Nc1cccc(C2=NOC3(C2)C[C@H](C(N)=O)N(C(=O)Cc2ccc([N+](=O)[O-])cc2)C3)c1 (stereo not given in full)	-5	u	-13	-5	12µM*
Cc1ccc(OCC(=O)Nc2ccccc2OCc2cc(=O)n3ccccc3n2)cc1C	x	x	1	x	x
CCN=c1scc(-c2cccs2)n1/N=C/c1cc(OC)ccc1O	51*	13%	-95*	41	115%
Cc1ccc(NC(=O)COc2ccccc2)cc1Cl	17*	-5%	x	102*	u
Cc1cccc(Oc2coc3cc(OC(=O)c4cc5ccccc5oc4=O)ccc3c2=O)c1	40*	69%	13	38	28%
Brc1ccc(-c2nc3ccccc3s2)s1	48*	324%	130	96*	191%
Cc1ccc(/C=N/n2c(C3CCCCC3)n[nH]c2=S)s1	-1	2.1µM*	-8	-6	u
SMILES	Cycloheximide cs	Pf growth 96h	HCMV inh	Shiga toxin inh	Pf growth 48h
COc1ccc(N(C)S(=O)(=O)c2cccc(C(=O)NC3CCCC3)c2)cc1	5	u	3	8	10µM*
COC(=O)[C@@]12CCCCN1[C@H](c1ccc(-c3ccc(F)cc3)c(OC)c1)[C@@H]1C(=O)N(C)C(=O)[C@@H]12	x	12µM*	-3	x	13µM*
Cn1c(-c2ccccc2)cnc1SCc1nc2ccccc2c(=O)[nH]1	27*	2.3µM*	52	114*	198%
O=C(NNC(=O)c1cnccn1)c1ccc(Cl)cc1	22*	u	-6	23	u
O=C(c1cc(-c2ccccn2)nc2c(Cl)cccc12)N1CCN(C(=O)C2CCCO2)CC1 (stereo not given)	12	x	17	3	-16%
COc1ccc(NC(=O)c2oc3ccccc3c2NC(=O)Cc2ccc(F)cc2)c(OC)c1	x	x	-10	x	x
COc1ccccc1NC(=O)Nc1nc(CC(=O)NC2CCCC2)cs1	x	u	-29	x	u
COc1cccc(C(=O)Nc2ncc3c(n2)CC(C)(C)CC3=O)c1	-2	15%	3	0	31%
O=C(NNC(=S)Nc1ccc(F)c(Cl)c1)c1ccccc1Br	12	32%	24	43*	27%
Cc1ccc2ccccc2c1Cn1c(-n2ccnc2)nc2c1c(=O)n(C)c(=O)n2C	-1	-90%	25	-17	x
COc1cc(NC(=O)CSc2ncc(S(=O)(=O)c3ccc(Br)cc3)c(=O)[nH]2)cc(OC)c1	x	x	1	x	x
CCOC(=O)[C@]12CCCC=C1N(Cc1ccc3c(c1)OCO3)C(=O)[C@H](CC(=O)NCc1cccc(C(F)(F)F)c1)C2	x	x	-65*	x	x
CCc1ccc(N(C(=O)c2ccco2)C(C(=O)NC2CCCC2)c2ccco2)cc1 (stereo not given)	x	x	-35	x	x
O=C(NC(=S)Nc1ccc(N2CCCC2)cc1)c1ccccc1[N+](=O)[O-]	13	4%	109	40*	69%
OC(c1cc(C(F)(F)F)nc2c(C(F)(F)F)cccc12)C1CCCCN1 (stereo not given)	x	0.0037µM*	-99*	x	0.0093µM*
COc1ccc(/C=N/NC(=O)C(=O)N2CCCC2)cc1	36*	u	-4	67	1%
COc1ccccc1NC(=O)N1CCC(c2nc3ccccc3o2)CC1	-1	23µM*	-15	-15	12%
Cc1ccc(NC(=O)C(=O)NCCCN2CCCC2=O)cc1	x	184%	63	x	15%
CCc1nn2cc(C(=O)c3ccccc3O)cnc2c1-c1ccc(F)cc1	-2	u	27	-18	u
CC1(C)CC(=O)/C(=C\c2cccc([N+](=O)[O-])c2)C(C)(C)N1	-4	u	-86*	-16	u
